NSD2 inh: NSD2 histone methyltransferase inhibitors, primary screen, biochemical, AlphaScreen, single concentration, set 2; NSD2 peptide methylation, 120 min; inhibition, % at 12.5 µM; 0.54% of 310,000 active; Histone-lysine N-methyltransferase NSD2 (Homo sapiens), O96028; in the data active = inhibition above about 50%
SIRT5 inh: SIRT5 desuccinylase inhibitors, primary screen, biochemical, fluorescence imaging, single point, set 5 | Purified SirT5, succinyl-peptide AMC, trypsin-coupled fluorescence | inhibition, % at 15 µM | 1.1% of 330,000 active; in the data active = inhibition above about 15%
Target sequence (Q9NXA8 whole entry, looked up): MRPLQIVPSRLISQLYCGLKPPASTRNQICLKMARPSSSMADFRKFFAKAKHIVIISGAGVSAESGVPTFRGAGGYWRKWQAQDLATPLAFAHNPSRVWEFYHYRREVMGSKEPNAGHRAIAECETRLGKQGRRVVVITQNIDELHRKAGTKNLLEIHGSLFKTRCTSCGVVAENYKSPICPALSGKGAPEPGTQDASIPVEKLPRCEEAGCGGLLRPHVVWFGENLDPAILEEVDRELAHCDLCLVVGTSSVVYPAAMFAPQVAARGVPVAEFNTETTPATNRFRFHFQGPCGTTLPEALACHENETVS
UBC9 SUMO inh: inhibitors of in vitro SUMOylation cascade, primary screen, biochemical, HTRF, uHTS; SUMO-conjugating enzyme UBC9 (Homo sapiens), P63279; HTRF SUMOylation assay, SAE1/SAE2 + UBC9; inhibition, % at 35 µM; 0.36% of 290,000 active; in the data active = inhibition above about 50%, passing the limit was not always enough
Casp6 inh: human caspase-6 inhibitors, primary screen, biochemical, VEID-R110 fluorescence, single point, set 2. P55212. purified caspase-6, Z-VEID-R110 cleavage fluorescence. inhibition, % at 12.5 µM. 0.53% of 350,000 active. AID 686996, 2013;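 active = mean inhibition across replicates at least about 35%, with every replicate also reaching that limit, limit read from the data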;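 note: 0% = median of neutral control wells and 100% = no fluorescence left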
Target sequence (P55212 24-179 limits assumed): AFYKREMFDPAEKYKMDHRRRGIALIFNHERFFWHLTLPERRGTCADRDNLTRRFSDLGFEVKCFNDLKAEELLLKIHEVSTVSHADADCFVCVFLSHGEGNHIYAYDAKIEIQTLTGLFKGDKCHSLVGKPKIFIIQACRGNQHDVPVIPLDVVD
Target sequence (P55212 194-293 limits assumed): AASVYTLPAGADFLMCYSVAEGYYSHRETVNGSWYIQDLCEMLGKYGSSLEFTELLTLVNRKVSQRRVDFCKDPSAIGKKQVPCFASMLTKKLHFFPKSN
An asterisk follows results filed as active; nt = not tested or not shown; ! = not active in a repeat. Rows were chosen to be rich in hits. Some 1.6% of all compounds tested hit in one or more screens of this group.

SMILES	NSD2 inh	SIRT5 inh	UBC9 SUMO inh	Casp6 inh
C[C@H](CO)N1C[C@H](C)[C@@H](CN(C)C(=O)Nc2cccc(C(F)(F)F)c2)OCc2cnnn2CCCC1=O	nt	-2.5	nt	-3.7
COc1cccc(C(=O)Nc2ccc3c(c2)C(=O)N(C)C[C@H](OC)[C@@H](C)CN(CC2CC2)[C@@H](C)CO3)c1	nt	8.0	nt	-1.7
O=C(COC(=O)c1cc(=O)[nH]c2ccccc12)NC1CCCC1	-2.3	25.2*	29.6	17.8
COc1ccc(S(=O)(=O)N2C[C@H](O)COC[C@@H]3O[C@H](CC(=O)NCc4ccc(Cl)c(Cl)c4)CC[C@H]32)cc1	nt	4.0	nt	1.6
COc1ccc(S(=O)(=O)N(C)C[C@H]2Oc3cc(C#CC4CCCCC4)ccc3S(=O)(=O)N([C@H](C)CO)C[C@H]2C)cc1	nt	10.1	nt	0.9
CC1(Oc2ccc(Cl)cc2)CCN(Cc2ccc(OC(F)(F)F)cc2)C1 (configuration not stated)	-0.8	-8.8	nt	2.3
C[C@H](CO)N1C[C@H](C)[C@@H](CN(C)C(=O)c2ccncc2)OCCCC[C@H](C)Oc2ccc(NC(=O)c3ccccc3)cc2C1=O	nt	-3.5	nt	-0.7
CCCN(C)C[C@@H]1Oc2ncc(-c3cccc(C(=O)N(C)C)c3)cc2C(=O)N([C@@H](C)CO)C[C@@H]1C	nt	-9.5	nt	1.9
Cc1ccc2nc(N3C(=O)C(O)=C(C(=O)c4ccco4)C3c3cccs3)sc2c1 (configuration not stated)	1.8	nt	-4.1	nt
O=C(Cn1c(=O)oc2ccccc21)Nc1cccc(Cl)c1	-2.9	28.1*	7.4	1.8
CC(C)c1ccc2[nH]c3c(c2c1)[C@@H]1CCN2C(=O)CCC[C@H](C3)[C@H]12	nt	34.5*	-0.1	-1.6
CC(C)N(C(=O)COC(=O)[C@H](C)NC(=O)c1ccco1)c1ccccc1	-0.9	30.7*	17.4	-1.1
C[C@@H]1CCCCO[C@@H](CN(C)C(=O)Nc2ccccc2)[C@@H](C)CN([C@@H](C)CO)C(=O)c2cc(NC(=O)Nc3ccc4c(c3)OCO4)ccc2O1	nt	8.5	nt	-0.2
O=C(Nc1cc(Cl)ccc1-n1cncn1)c1cc(F)cc(F)c1	0.3	-6.0	nt	3.8
COC(=O)N1C(=O)[C@@](c2ccc(Cl)cc2)(C(C)C)N1C(=O)OC	12.2	nt	nt	nt
O=C(C[C@H]1C[C@@H]2c3cc(NC(=O)Nc4ccccc4F)ccc3O[C@@H]2[C@@H](CO)O1)NCC(F)(F)F	nt	-0.9	nt	1.8
O=C(NCC[C@H]1CC[C@H](NC(=O)C2CCC2)[C@H](CO)O1)Nc1ccc(Cl)cc1	nt	-0.2	nt	0.4
O=C(NN1C(=O)NC2(CCCCC2)C1=O)c1cc(F)cc(F)c1	-4.4	-1.6	nt	-0.8
Cc1ccc(S(=O)(=O)Nc2ccc3c(c2)C(=O)N([C@H](C)CO)C[C@H](C)[C@@H](CN(C)C(=O)Nc2ccc(C(F)(F)F)cc2)OCCCC[C@H](C)O3)cc1	nt	16.0*	nt	3.9
CCCNC(=O)N1CC2(C1)[C@H](c1ccccc1)[C@H](CO)N2C(=O)C1CCC1	nt	-1.4	nt	1.9
C[C@@H]1CN([C@@H](C)CO)C(=O)c2cc(NS(=O)(=O)c3ccc(Cl)cc3)ccc2O[C@@H](C)CCCCO[C@H]1CN(C)C(=O)CCC(F)(F)F	nt	13.3	nt	-3.1
CC(C)CC#Cc1ccc([C@@H]2[C@@H](CO)N3C(=O)CN(C(=O)CN4CCOCC4)C[C@@H]23)cc1	nt	17.4*	nt	2.0
C[C@@H]1CCCCO[C@H](CN(C)C(=O)C2CCCCC2)[C@H](C)CN([C@@H](C)CO)C(=O)c2cc(NC(=O)Nc3ccc(F)cc3)ccc2O1	nt	15.6*	nt	0.5
C[C@@H]1CN([C@@H](C)CO)C(=O)c2cc(NC(=O)Nc3ccccc3)ccc2O[C@@H](C)CCCCO[C@H]1CN(C)S(=O)(=O)c1ccc(F)cc1	nt	-1.8	nt	-2.8
Cc1ccc(C(C)C)c(OCCOCCN2CCNCC2)c1	-0.3	1.2	nt	-47.4
SMILES	NSD2 inh	SIRT5 inh	UBC9 SUMO inh	Casp6 inh
CCCCCNC(=O)C(c1cc2ccccc2o1)n1c(=O)c(-c2ccccc2)nc2ccccc21 (configuration not stated)	nt	18.9*	nt	-3.1
COc1cc(C(=O)NNC(=O)C2CCC2)cc(OC)c1OC	25.5	25.3*	nt	3.0
C[C@@H]1CCCCO[C@@H](CN(C)C(=O)Nc2ccccc2)[C@H](C)CN([C@H](C)CO)C(=O)c2cc(NS(=O)(=O)c3cccs3)ccc2O1	nt	11.7	nt	0.8
Cc1noc(C)c1NC(=O)Nc1ccc2c(c1)C(=O)N([C@H](C)CO)C[C@H](C)[C@H](CN(C)S(=O)(=O)c1ccc(F)cc1)OCCCC[C@H](C)O2	nt	1.4	nt	0.2
Cc1cccc(/C(N)=N/OC(=O)COc2ccc(Cl)cc2)c1	0.2	35.4*	-12.0	0.3
O=C(C[C@H]1C=C[C@H](NC(=O)c2ccccc2)[C@@H](CO)O1)NCCc1ccncc1	nt	7.0	nt	-4.7
Cc1noc(C)c1S(=O)(=O)Nc1ccc2c(c1)C(=O)N([C@@H](C)CO)C[C@H](C)[C@@H](CN(C)Cc1ccc(C(F)(F)F)cc1)OCCCC[C@H](C)O2	nt	24.3*!	nt	-1.0
Cc1c(NC(=S)NC(=O)c2sc3ccccc3c2Cl)cccc1C(=O)O	-0.4	36.3*	10.2	1.9
Cc1ccc(-c2cc(-c3ccco3)c3c(N)c(C(=O)NN)oc3n2)cc1	1.4	-5.9	55.4*	1.2
Cc1ccc(S(=O)(=O)N(C)C[C@H]2OCCCC[C@@H](C)Oc3ccc(NS(=O)(=O)c4ccc(Cl)cc4)cc3C(=O)N([C@@H](C)CO)C[C@@H]2C)cc1	nt	21.3*	nt	1.6
C[C@@H]1CN([C@@H](C)CO)C(=O)Cc2cc(NS(=O)(=O)c3ccc(Cl)cc3)ccc2O[C@@H]1CN(C)CC1CCCCC1	nt	20.3*	nt	1.1
CCN1CCS/C1=C\C=C\C1=[N+](CC)CCS1	11.0	18.4*	-8.9	-12.4
Cc1ccc(NC(=S)Nc2cccc3cnccc23)c(C)c1	27.5	2.0	97.4*	14.2
COc1cccc(S(=O)(=O)N(C)C[C@@H]2Oc3ncc(-c4cccc(F)c4)cc3C(=O)N([C@H](C)CO)C[C@@H]2C)c1	nt	6.2	nt	-2.4
C/C=C(\C)C(=O)OC1CC(C)(C)C[C@H]2C3=CC[C@@H]4[C@@]5(C)CCC(O[C@@H]6O[C@@H](C(=O)O)[C@@H](O)C(O[C@@H]7OC[C@H](O)[C@@H](O)[C@@H]7O[C@@H]7OC(CO)C(O)[C@@H](O)[C@@H]7O)C6O[C@@H]6OC(CO)C(O)C(O)C6O)[C@@](C)(CO)[C@@H]5CC[C@]4(C)[C@]3(C)CC(O)[C@@]12CO (some centres not stated)	nt	0.6	nt	58.5*
C[C@@H]1CN([C@@H](C)CO)C(=O)c2cc(NC(=O)NC3CCCCC3)ccc2O[C@H]1CN(C)Cc1ccc2c(c1)OCO2	nt	2.6	nt	-1.4
Cc1ccc2cccc(OCc3ccc(F)cc3)c2n1	-1.8	-2.6	15.9	0.5
C[n+]1cccc2ccc3c(c21)OC(N)=C(C#N)C3c1ccccc1 (configuration not stated)	5.6	-1.7	84.1	37.5*
C=C(C)C(=O)Nc1cccc(C2=NOC3(C2)C[C@H](C(N)=O)N(C(=O)c2ccccc2C(=O)c2ccccc2)C3)c1 (some centres not stated)	nt	2.3	1.8	63.0*
COC(=O)CC1=C(C)C(=O)CC2C(C)(C)CCCC12C (configuration not stated)	nt	18.1*	-10.4	1.6
COc1cccc(N2CC(C(=O)Nc3nnc(SCC(=O)N4CCCC4)s3)CC2=O)c1 (configuration not stated)	2.0	17.0*	15.0	4.4
